Compounds with a hit are over-represented: about 12% of the library has one in this group of screens.
PLK1 PBD block – inhibitors of human PLK1 polo-box domain binding | Plk1 PBD binding of FITC phosphopeptide, fluorescence polarization | Potency, µM, actives largely listed as inhibitors | 360,000 tested, 2.8% active | AID 720504; also: series mostly up to about 57 µM; nearly all actives have a fitted effect of over 65% in size
BAZ2B inh – inhibitors of human BAZ2B bromodomain | Q9UIF8 | AlphaScreen BAZ2B-H3K14Ac peptide displacement | Potency, µM (titrated, usually from 114 µM), most hits filed as inhibitors | 360,000 tested, 4.4% active | AID 504333; also: nearly all actives have a fitted effect of over 60% in size
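Inhibition is scored as reduced AlphaScreen emission. The BAZ2B/b-H3(5-23)K14Ac complex (50 nM each) in PBS pH 7.4, 0.01% Tween-20 meets compound (up to 110 uM) for 30 min at RT before bead addition.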
PI5P4Ka inh – PI5P4K alpha (human) kinase inhibition | P48426 | PI5P4Kalpha enzyme, ADP-Glo luminescence, 60 min; hits give low values | max response, % | 330,000 tested, 1.2% active; active = max response of -50% or lower; inconclusive = between -30% and -50%; inactive = -30% or higher; also: value at the top dose of about 77 µM
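qHTS, 1536-well: enzyme/substrate mix, compound by pin tool, 5 microM ATP final; RT 60 min; ADP-Glo reagents 1 (45 min) then 2 (30 min); luminescence.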
G9a block – blocks human histone lysine methyltransferase G9a; 350,000 tested, 8.8% active; G9a H3K9 monomethylation, AlphaScreen, 2 h; Q96KQ7; Potency, µM (highest dose often 102 µM), usual class: inhibitors; also: nearly all actives have a fitted effect of over 75% in size
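Using a bead-based AlphaScreen, monomethylated H3K9 product from 2 h room-temperature reactions (G9a 20 nM, peptide 500 nM, SAM 20 uM) was detected with 0.5 ug/mL rabbit anti-H3K9me1 antibody.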
HP1b binding inh – inhibitors of HP1-beta chromodomain binding to methylated histone tails; P83916; AlphaScreen HP1-beta / biotin-H3K9me3 peptide binding; Potency, µM (series often up to 114 µM), actives largely listed as inhibitors; 390,000 tested, 0.56% active; AID 540317; also: nearly all actives have a fitted effect of over 70% in size
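Compound inhibition of the preformed complex between 50 nM HP1-beta and 50 nM biotinylated H3K9me3 peptide was read by AlphaScreen. Buffer was PBS pH 7.4 with 0.01% Tween-20. Incubations ran 30 min at room temperature, with 10 ug/mL donor/acceptor beads.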
JMJD2A Tudor inh – inhibitors of human JMJD2A Tudor domain; O75164; AlphaScreen JMJD2A-Tudor / H3K4me3 peptide binding; Potency, µM (doses to about 114 µM), most hits filed as inhibitors; 390,000 tested, 4.4% active; also: nearly all actives have a fitted effect of over 50% in size
Hits are given with their value; [ ] = remark or other dose. Unless noted, calls follow the shape of the dose curve; as a rule, active = well fitted curve in the direction sought with a large enough effect; inconclusive = small, poorly fitted or top-dose-only effect, or another doubt; inactive = no such curve, though single readings can be large; an effect the other way counts as inactive or inconclusive.

What do the screens show for `Cc1cc(C)cc(OCC(=O)N/N=C/c2ccccn2)c1`?
PLK1 PBD block: inactive; BAZ2B inh: 79.4µM; PI5P4Ka inh: inactive; G9a block: inconclusive; HP1b binding inh: inactive; JMJD2A Tudor inh: inconclusive

How did COc1ccc(NC(=O)CSc2nc3ccccc3c(=O)n2CCCN2CCCCC2)c(OC)c1 do in these assays?
PLK1 PBD block: 24µM; BAZ2B inh: inactive; PI5P4Ka inh: inactive; G9a block: inactive; HP1b binding inh: inactive; JMJD2A Tudor inh: inactive[11.4 µM]

What do the screens show for `C=CCn1c(-c2cccn(Cc3ccccc3)c2=O)n[nH]c1=S`?
PLK1 PBD block: inactive; BAZ2B inh: inactive; PI5P4Ka inh: inactive; G9a block: 39.8µM; HP1b binding inh: inactive; JMJD2A Tudor inh: 28.2µM

What do the screens show for `O=C(NNc1ccccn1)C(=O)NNS(=O)(=O)c1ccc(Cl)cc1`?
PLK1 PBD block: inactive; BAZ2B inh: 56.2µM; PI5P4Ka inh: inactive; G9a block: inactive; HP1b binding inh: inactive; JMJD2A Tudor inh: inactive

How did CC(=O)Nc1sc(C)c(C)c1C(=O)OC(C)C do in these assays?
PLK1 PBD block: 27µM; BAZ2B inh: inactive; PI5P4Ka inh: inactive; G9a block: inactive; HP1b binding inh: inconclusive; JMJD2A Tudor inh: inconclusive

Results for CCCCCCCC(=O)OC[C@H](CO)OC(=O)CCCCCCC ?
G9a block: inactive

What do the screens show for `Cc1ccc(N2C(=O)C(Cc3ccc(O)cc3)NC2=S)cc1C` (stereo not drawn)?
PLK1 PBD block: inactive; BAZ2B inh: inactive; PI5P4Ka inh: inactive; G9a block: inactive; HP1b binding inh: inactive; JMJD2A Tudor inh: inactive

How did COc1ccc(Cc2nc3c4cnn(-c5ccccc5Br)c4ncn3n2)cc1 do in these assays?
BAZ2B inh: inactive; G9a block: inactive; HP1b binding inh: inactive; JMJD2A Tudor inh: inactive

How did CN(C)S(=O)(=O)c1ccc2c(c1)c(=O)c(C(=O)NCCCN1CCCCCC1)cn2C do in these assays?
PLK1 PBD block: inactive; BAZ2B inh: inactive; PI5P4Ka inh: inactive; G9a block: 45µM; HP1b binding inh: inactive; JMJD2A Tudor inh: inactive

What do the screens show for `COc1cc2c(C(=O)N3CCN(c4ccc(C)cc4)C(C)C3)cn(CC(C)C)c(=O)c2cc1OC` (stereo not drawn)?
BAZ2B inh: inactive; G9a block: inconclusive; HP1b binding inh: inactive; JMJD2A Tudor inh: inactive

Results for O=S(=O)(c1ccc(Cl)cc1)n1c(Cc2ccccc2)nc2ccccc21 ?
PLK1 PBD block: inactive; BAZ2B inh: inactive; PI5P4Ka inh: inactive; G9a block: inconclusive; HP1b binding inh: inactive; JMJD2A Tudor inh: inactive

Results for Cn1c(=O)c2ccccc2n(Cc2cccc(F)c2)c1=O ?
PLK1 PBD block: inactive; BAZ2B inh: inactive; PI5P4Ka inh: inactive; G9a block: inactive; HP1b binding inh: inactive; JMJD2A Tudor inh: inactive

Results for CCOc1nc(Nc2ccc(OC)cc2)nc(OCC)n1 ?
PLK1 PBD block: inactive; BAZ2B inh: inactive; PI5P4Ka inh: inactive; G9a block: inactive; HP1b binding inh: inactive; JMJD2A Tudor inh: 79.4µM

How did O=[N+]([O-])c1cc(Cl)ccc1Nc1ccccc1 do in these assays?
PLK1 PBD block: inactive; BAZ2B inh: 5µM; PI5P4Ka inh: inactive; G9a block: 11µM; HP1b binding inh: 18µM; JMJD2A Tudor inh: 28µM

What do the screens show for `CC(=O)NS(=O)(=O)c1ccc(NC(=O)c2ccccn2)cc1`?
PLK1 PBD block: inactive; BAZ2B inh: 50µM; PI5P4Ka inh: inactive; G9a block: 50µM; HP1b binding inh: inactive; JMJD2A Tudor inh: inconclusive

Results for COc1ccc(C2CC2/C(=N/O)c2ccccc2)cc1 (stereo not drawn) ?
PLK1 PBD block: 13.4µM; BAZ2B inh: inactive; PI5P4Ka inh: inconclusive; G9a block: inactive; HP1b binding inh: inconclusive; JMJD2A Tudor inh: 14.1µM

How did O=C(O)c1ccccc1NC(=O)c1cc2ccccc2oc1=O do in these assays?
PLK1 PBD block: inactive; BAZ2B inh: inactive; PI5P4Ka inh: inconclusive; G9a block: 50µM; HP1b binding inh: inactive; JMJD2A Tudor inh: inactive

Results for C/C(=N\O)C(=O)NCc1ccccn1 ?
PLK1 PBD block: inactive; BAZ2B inh: inactive; PI5P4Ka inh: inactive; G9a block: inactive; HP1b binding inh: inactive; JMJD2A Tudor inh: inactive

Results for O=C(N/N=C/c1ccc(OC2CSC2)cc1)c1ccccc1 ?
PLK1 PBD block: inactive; BAZ2B inh: inactive; G9a block: inactive; HP1b binding inh: inactive; JMJD2A Tudor inh: inactive

How did Cc1cccc(Nc2c([N+](=O)[O-])cc(C(=O)N3CC(=O)Nc4ccccc43)cc2[N+](=O)[O-])c1 do in these assays?
PLK1 PBD block: inactive; BAZ2B inh: inconclusive; PI5P4Ka inh: inactive; G9a block: 11µM; HP1b binding inh: inactive; JMJD2A Tudor inh: inconclusive

How did CN(C)c1nc(N2CCOCC2)nc(N(c2ccccc2)c2ccccc2)n1 do in these assays?
PLK1 PBD block: inactive; BAZ2B inh: inactive; PI5P4Ka inh: inactive; G9a block: inconclusive; HP1b binding inh: inactive; JMJD2A Tudor inh: inactive

What do the screens show for `Cc1ccc(C)c(Cn2c(=O)n(CCCC(=O)NCc3ccco3)c(=O)c3ccccc32)c1`?
PLK1 PBD block: inactive; BAZ2B inh: inactive; PI5P4Ka inh: inactive; G9a block: inactive; HP1b binding inh: inactive; JMJD2A Tudor inh: inactive

Results for COC(=O)[C@@H]1CC[C@H](C)[C@@H](c2ccc(C)cc2)N1C(=O)c1ccc(/C=N/O[C@@H](C)c2cn([C@H](CO)Cc3ccccc3)nn2)cc1 ?
BAZ2B inh: inactive; G9a block: inconclusive

How did CCOc1ccc(NC(=O)Cc2coc3ccc(C)cc23)cc1 do in these assays?
BAZ2B inh: inactive; G9a block: inactive; HP1b binding inh: inactive; JMJD2A Tudor inh: inactive

What do the screens show for `Cc1ccc(/C=N/Nc2nc(C(C)(C)C)cs2)o1`?
PLK1 PBD block: inconclusive; BAZ2B inh: 44.7µM; PI5P4Ka inh: inactive; G9a block: 10µM; HP1b binding inh: inconclusive; JMJD2A Tudor inh: 44.7µM

Results for O=C(CN1CCN(c2ccc(O)cc2)CC1)N(C1CC1)C1CCS(=O)(=O)C1 (stereo not drawn) ?
PLK1 PBD block: inactive; BAZ2B inh: inactive; PI5P4Ka inh: inactive; G9a block: inactive[2.33 µM]; HP1b binding inh: inconclusive; JMJD2A Tudor inh: 79.4µM

Results for Cc1nc2ncccn2c1-c1csc(Nc2ccc(S(N)(=O)=O)cc2)n1 ?
PLK1 PBD block: inactive; BAZ2B inh: inactive; PI5P4Ka inh: inactive; HP1b binding inh: inactive; JMJD2A Tudor inh: inactive

Results for Brc1cccc(-c2nnc(CN3CCN(c4ccccn4)CC3)o2)c1 ?
BAZ2B inh: inactive; G9a block: inactive; HP1b binding inh: inactive; JMJD2A Tudor inh: inactive

What do the screens show for `CCOCCn1c(=NC(=O)c2cc(Cl)sc2Cl)sc2cc(S(N)(=O)=O)ccc21`?
BAZ2B inh: inactive; G9a block: inactive

Results for CCc1ccccc1NC(=O)c1ccc2c(c1)nnn2C1CCCC1 ?
BAZ2B inh: inactive; G9a block: inactive; HP1b binding inh: inactive; JMJD2A Tudor inh: inactive

Results for CCC12CN3CCN(CC(C3)/C1=N\NC(=O)c1ccc(Cl)cc1)C2 ?
PLK1 PBD block: inconclusive; PI5P4Ka inh: inactive; G9a block: inactive; HP1b binding inh: inactive; JMJD2A Tudor inh: inactive[11.4 µM]

Screening data: PubChem, National Center for Advancing Translational Sciences (NCATS)
